Data as given in PubChem BioAssay AID1159580 (chemical genetic matrix, 2015).
The campaign covered roughly 5,500 compounds. About 2,000 (36%) were called active. About 18% were inconclusive and are not listed. This is one part of the list. Unmarked numbers belong to inactive results. Cut-off read from the data, not from the text of the source: active = normalized growth mostly below about 0.91 (no sharp cut-off); inconclusive = no clear call, values can overlap the other calls; inactive = mostly above about 0.92.

Experiment: chemical genetic growth profiling, strain panel (AID 1159580);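 note: tested at 20 µM; growth read once vehicle control cultures reached saturation at 30 °C; 1 = growth at the plate median or of vehicle wells; lower values mean less growth of the strain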
Conditions: growth OD

CCc1nc(N)nc(N)c1-c1ccc(Cl)cc1
normalized growth (S. cerevisiae deletion strains, locus YJR075W, strain HOC1, active compounds read low): 0.978 | normalized growth (S. cerevisiae deletion strains, locus YKL009W, strain mrt4, active compounds read low): 1.01 | normalized growth (S. cerevisiae deletion strains, locus YKL068W, active compounds read low): 1 | normalized growth (S. cerevisiae deletion strains, locus YKL085W, strain MDH1 (second series), active compounds read low): 1 | normalized growth (S. cerevisiae deletion strains, locus YKL085W, strain MDH1, active compounds read low): 1 | normalized growth (S. cerevisiae deletion strains, locus YKL160W, strain elf1, active compounds read low): 0.948 | normalized growth (S. cerevisiae deletion strains, locus YKL190W, strain CNB1, active compounds read low): 1.01 | normalized growth (S. cerevisiae deletion strains, locus YKR001C, strain vps1, active compounds read low): 0.985 | normalized growth (S. cerevisiae deletion strains, locus YKR026C, strain gcn3, active compounds read low): 1.2 [resistant] (active) | normalized growth (S. cerevisiae deletion strains, locus YKR091W, strain srl3, active compounds read low): 0.977 | normalized growth (S. cerevisiae deletion strains, locus YLL001W, strain dnm1, active compounds read low): 0.942 | normalized growth (S. cerevisiae deletion strains, locus YLL026W, active compounds read low): 0.992 | normalized growth (S. cerevisiae deletion strains, locus YLL041C, strain sdh2, active compounds read low): 0.972 | normalized growth (S. cerevisiae deletion strains, locus YLR027C, strain aat2, active compounds read low): 0.984 | normalized growth (S. cerevisiae deletion strains, locus YLR039C, strain RIC1, active compounds read low): 1.09 | normalized growth (S. cerevisiae deletion strains, locus YLR058C, strain SHM2, active compounds read low): 1.01 | normalized growth (S. cerevisiae deletion strains, locus YLR102C, strain apc9, active compounds read low): 1 | normalized growth (S. cerevisiae deletion strains, locus YLR113W, strain HOG1, active compounds read low): 1.04 | normalized growth (S. cerevisiae deletion strains, locus YLR221C, strain rsa3, active compounds read low): 1 | normalized growth (S. cerevisiae deletion strains, locus YLR258W, strain gsy2, active compounds read low): 0.98 | normalized growth (S. cerevisiae deletion strains, locus YLR262C, strain YPT6 (second series), active compounds read low): 0.958 | normalized growth (S. cerevisiae deletion strains, locus YLR262C, strain YPT6, active compounds read low): 1.15 | normalized growth (S. cerevisiae deletion strains, locus YLR268W, strain sec22, active compounds read low): 0.968 | normalized growth (S. cerevisiae deletion strains, locus YLR320W, strain mms22, active compounds read low): 0.99 | normalized growth (S. cerevisiae deletion strains, locus YLR330W, strain CHS5, active compounds read low): 1.01 | normalized growth (S. cerevisiae deletion strains, locus YLR342W, strain FKS1 (second series), active compounds read low): 0.952 | normalized growth (S. cerevisiae deletion strains, locus YLR342W, strain FKS1, active compounds read low): 0.989 | normalized growth (S. cerevisiae deletion strains, locus YLR357W, strain rsc2, active compounds read low): 0.96 | normalized growth (S. cerevisiae deletion strains, locus YLR370C, strain arc18, active compounds read low): 0.972 | normalized growth (S. cerevisiae deletion strains, locus YLR371W, strain rom2, active compounds read low): 1.01 | normalized growth (S. cerevisiae deletion strains, locus YLR384C, strain iki3, active compounds read low): 0.964 | normalized growth (S. cerevisiae deletion strains, locus YLR418C, strain cdc73, active compounds read low): 0.939 | normalized growth (S. cerevisiae deletion strains, locus YML016C, strain PPZ1, active compounds read low): 0.999 | normalized growth (S. cerevisiae deletion strains, locus YML032C, strain rad52, active compounds read low): 0.952 | normalized growth (S. cerevisiae deletion strains, locus YML120C, strain ndi1, active compounds read low): 0.963 | normalized growth (S. cerevisiae deletion strains, locus YML124C, strain tub3, active compounds read low): 1 | normalized growth (S. cerevisiae deletion strains, locus YMR058W, strain fet3, active compounds read low): 0.988 | normalized growth (S. cerevisiae deletion strains, locus YMR078C, strain ctf18, active compounds read low): 0.998 | normalized growth (S. cerevisiae deletion strains, locus YMR125W, strain sto1, active compounds read low): 0.932 | normalized growth (S. cerevisiae deletion strains, locus YMR129W, active compounds read low): 0.976 | normalized growth (S. cerevisiae deletion strains, locus YMR205C, strain PFK2, active compounds read low): 0.956 | normalized growth (S. cerevisiae deletion strains, locus YMR223W, strain ubp8, active compounds read low): 0.996 | normalized growth (S. cerevisiae deletion strains, locus YMR231W, strain pep5, active compounds read low): 0.974 | normalized growth (S. cerevisiae deletion strains, locus YMR263W, strain SAP30, active compounds read low): 1.01 | normalized growth (S. cerevisiae deletion strains, locus YMR307W, strain GAS1, active compounds read low): 0.916 | normalized growth (S. cerevisiae deletion strains, locus YNL067W, strain RPL9B, active compounds read low): 0.999 | normalized growth (S. cerevisiae deletion strains, locus YNL071W, strain lat1, active compounds read low): 0.976 | normalized growth (S. cerevisiae deletion strains, locus YNL128W, strain TEP1, active compounds read low): 1.02 | normalized growth (S. cerevisiae deletion strains, locus YNL153C, strain GIM3, active compounds read low): 1.01 | normalized growth (S. cerevisiae deletion strains, locus YNL183C, strain NPR1, active compounds read low): 0.998 | normalized growth (S. cerevisiae deletion strains, locus YNL209W, strain ssb2, active compounds read low): 0.979 | normalized growth (S. cerevisiae deletion strains, locus YNL233W, strain BNI4, active compounds read low): 0.991 | normalized growth (S. cerevisiae deletion strains, locus YNL248C, strain rpa49, active compounds read low): 0.966 | normalized growth (S. cerevisiae deletion strains, locus YNL250W, strain rad50, active compounds read low): 1 | normalized growth (S. cerevisiae deletion strains, locus YNL271C, strain bni1, active compounds read low): 0.998 | normalized growth (S. cerevisiae deletion strains, locus YNL298W, strain CLA4, active compounds read low): 1 | normalized growth (S. cerevisiae deletion strains, locus YNL307C, strain MCK1, active compounds read low): 0.972 | normalized growth (S. cerevisiae deletion strains, locus YNL322C, strain KRE1 (second series), active compounds read low): 0.975 | normalized growth (S. cerevisiae deletion strains, locus YNL322C, strain KRE1, active compounds read low): 0.967 | normalized growth (S. cerevisiae deletion strains, locus YNR049C, strain mso1, active compounds read low): 0.968 | normalized growth (S. cerevisiae deletion strains, locus YNR052C, strain pop2, active compounds read low): 0.931 | normalized growth (S. cerevisiae deletion strains, locus YOL006C, strain TOP1, active compounds read low): 1.03 | normalized growth (S. cerevisiae deletion strains, locus YOL012C, strain htz1): 0.833 | normalized growth (S. cerevisiae deletion strains, locus YOL147C, strain pex11, active compounds read low): 0.995 | normalized growth (S. cerevisiae deletion strains, locus YOR001W, strain rrp6, active compounds read low): 0.938 | normalized growth (S. cerevisiae deletion strains, locus YOR061W, strain CKA2, active compounds read low): 1.01 | normalized growth (S. cerevisiae deletion strains, locus YOR069W, strain VPS5, active compounds read low): 1 | normalized growth (S. cerevisiae deletion strains, locus YOR070C, strain gyp1, active compounds read low): 0.998 | normalized growth (S. cerevisiae deletion strains, locus YOR080W, strain dia2, active compounds read low): 0.951 | normalized growth (S. cerevisiae deletion strains, locus YOR083W, strain WHI5, active compounds read low): 0.936 | normalized growth (S. cerevisiae deletion strains, locus YOR106W, strain vam3, active compounds read low): 0.946 | normalized growth (S. cerevisiae deletion strains, locus YOR136W, strain idh2, active compounds read low): 1.01 | normalized growth (S. cerevisiae deletion strains, locus YOR144C, strain elg1, active compounds read low): 1.01 | normalized growth (S. cerevisiae deletion strains, locus YOR184W, strain ser1, active compounds read low): 0.979 | normalized growth (S. cerevisiae deletion strains, locus YOR231W, strain MKK1, active compounds read low): 1.02 | normalized growth (S. cerevisiae deletion strains, locus YOR265W, strain rbl2, active compounds read low): 0.976 | normalized growth (S. cerevisiae deletion strains, locus YOR270C, strain vph1, active compounds read low): 0.932 | normalized growth (S. cerevisiae deletion strains, locus YOR290C, strain snf2, active compounds read low): 0.896 | normalized growth (S. cerevisiae deletion strains, locus YOR316C, strain cot1, active compounds read low): 1 | normalized growth (S. cerevisiae deletion strains, locus YPL051W, strain arl3, active compounds read low): 0.981 | normalized growth (S. cerevisiae deletion strains, locus YPL055C, strain LGE1, active compounds read low): 1 | normalized growth (S. cerevisiae deletion strains, locus YPL078C, strain atp4, active compounds read low): 0.959 | normalized growth (S. cerevisiae deletion strains, locus YPL106C, strain sse1, active compounds read low): 0.956 | normalized growth (S. cerevisiae deletion strains, locus YPL240C, strain hsp82, active compounds read low): 0.98 | normalized growth (S. cerevisiae deletion strains, locus YPL241C, strain CIN2, active compounds read low): 1.01 | normalized growth (S. cerevisiae deletion strains, locus YPL256C, strain CLN2, active compounds read low): 1.09 | normalized growth (S. cerevisiae deletion strains, locus YPR119W, strain clb2, active compounds read low): 1 | normalized growth (S. cerevisiae deletion strains, locus YPR141C, strain kar3, active compounds read low): 1 | normalized growth (S. cerevisiae deletion strains, locus YPR163C, strain tif3, active compounds read low): 0.996 | normalized growth (S. cerevisiae deletion strains, locus YPR167C, strain met16, active compounds read low): 1.01 | normalized growth (S. cerevisiae deletion strains, strain wtn01, active compounds read low): 0.975 | normalized growth (S. cerevisiae strains, strain wild type, active compounds read low): 1
